Compound activity from PubChem BioAssay.
Wnt bcat act: Wnt/beta-catenin pathway activators, primary screen, cell-based, plate reader, single point; activation, % at 9.35 µM; actives 1.2% (n = 300,000); Wnt/beta-catenin reporter cell assay, activator; in the data active = activation above about 30%, passing the limit was not always enough; inconclusive = no clear call, values can overlap the other calls
MITF TRPM1 HTS: activators of MITF-driven TRPM1 promoter reporter, primary screen, cell-based, SK-MEL-5, luciferase, single point; SK-MEL-5 TRPM1-promoter luciferase, 24 h; % of positive control, neutral wells = 0; activation, % at 12.5 µM; actives 0.75% (n = 300,000); AID 588334, 2011;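 active = mean activation of at least 80% with every replicate also reaching 80%; inconclusive = mean reaches 80% but some replicate falls short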
esBAF inh: Bmi1 luciferase reporter increase in mESCs, primary screen, esBAF inhibitor project, mouse ES cells, Bmi1 luciferase knock-in, single point. 24 h; 100% = twice the neutral-well signal. reporter increase, % at 12.5 µM. actives 2% (n = 350,000). AID 602393, 2012; in the data active = activation above about 40%; inconclusive = no clear call, values can overlap the other calls;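 also: a rise in the Bmi1 reporter signal indicates esBAF inhibition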
GAA850 FXN act: FXN promoter activators, primary screen, cell-based, luciferase luminescence, HEK293 lucGAA850; HEK293 lucGAA850 FXN promoter luciferase reporter, 24 h; percent of 10 µM SAHA response; activation, % at 6 µM; actives 0.56% (n = 360,000);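 active = activation above the average of all compounds screened plus 3 SD, cutoff fixed separately per campaign, cut at about 7.5% in these data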
C2C12 statin: suppressors of statin myotoxicity in C2C12 myotubes, primary screen, cell-based, single point, plate reader; C2C12 myotubes + simvastatin, ATP luminescence, 48 h; scaled: DMSO 0, geranylgeraniol control 100; rescue of ATP level, % at 7.49 µM; actives 0.78% (n = 330,000); AID 602340, 2012;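 active = mean ATP rescue above about 67%, or every replicate alone reaching that limit, limit read from the data, passing the limit was not always enough; inconclusive = no clear call, values can overlap the other calls; inactive = mean under the limit and some replicate under it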;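 also: myotubes were challenged with 10 µM simvastatin during compound exposure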
Large screens that a line does not name were inactive. The list is not random: actives were taken first. Their share in the collection is about 3.3%.

COC(=O)C1C(=O)c2c([nH]c(C(=O)OC3CCCCC3)c2C)CC1C (configuration not stated)	Wnt bcat act inconclusive, MITF TRPM1 HTS 93.9, esBAF inh 63.4
COc1cccc(S(=O)(=O)Nc2ccc3c(c2)OC[C@@H](C)NC[C@H](C)[C@@H](OC)CN(C)C3=O)c1	none (no result: Wnt bcat act, MITF TRPM1 HTS, GAA850 FXN act)
Cc1nc(N=Nc2ccc(O)cc2)n[nH]1	Wnt bcat act 43.8
Cc1ccc(/C=N/n2nnnc2N)o1	none (no result: MITF TRPM1 HTS)
CCCC#Cc1cnc2c(c1)C(=O)N([C@@H](C)CO)C[C@@H](C)[C@H](CN(C)CCC)O2	none (no result: Wnt bcat act, MITF TRPM1 HTS, GAA850 FXN act)
C[C@@H]1CCCCO[C@H](CN(C)S(=O)(=O)c2ccc(Cl)cc2)[C@H](C)CN([C@@H](C)CO)C(=O)c2cc(NC(=O)c3ccncc3)ccc2O1	none (no result: Wnt bcat act, MITF TRPM1 HTS, GAA850 FXN act, C2C12 statin)
C/C=C/c1ccc2c(c1)O[C@@H](CN(C)CC1CCOCC1)[C@H](C)CN([C@@H](C)CO)S2(=O)=O	none (no result: Wnt bcat act, MITF TRPM1 HTS, GAA850 FXN act)
O=C(c1ccccc1)c1ccc(N2CCOCC2)c(F)c1	esBAF inh 58 (no result: C2C12 statin)
CCCNC(=O)COC(=O)c1ccc(OCC(=O)Nc2ccccc2OC)c(OC)c1	none
CO[C@H]1CN(C)C(=O)c2ccc(NC(=O)c3ccc4c(c3)OCO4)cc2OC[C@H](C)N(CCC(F)(F)F)C[C@H]1C	none (no result: Wnt bcat act, MITF TRPM1 HTS, GAA850 FXN act)
CC(C)NC(=O)Nc1ccc2c(c1)C(=O)N(C)[C@@H]1CC[C@H](CC(=O)Nc3ccccc3)O[C@H]1CO2	none (no result: Wnt bcat act, MITF TRPM1 HTS, GAA850 FXN act)
C/C(=N\Nc1nc2c(s1)CCCC2)c1ccccc1	esBAF inh 47.3
CCCN1CCC(=O)N([C@H](CSc2ccc(Br)cc2)c2ccccc2)CC1	MITF TRPM1 HTS 88.5, esBAF inh 51.2
COC(=O)c1ccc(C(=O)Nc2ccc(F)cc2)cc1	esBAF inh 67
CCOc1ccc(OCCCCN(C)C)cc1	C2C12 statin 90 (no result: Wnt bcat act)
COc1cc(OC)cc(C(=O)Nc2ccc3nc4n(c(=O)c3c2)CCCCC4)c1	esBAF inh 52.8
COc1ccc2cc3cc(C(=O)N4CC(C)CC(C)C4)oc3nc2c1 (configuration not stated)	esBAF inh 58 (no result: Wnt bcat act)
CCOc1cc(CNCc2ccncc2)cc(Br)c1OCc1ccccc1F	C2C12 statin 112 (no result: Wnt bcat act)
C[C@H](CO)N1C[C@H](C)[C@H](CN(C)Cc2ccncc2)Oc2cc(C3=CCCC3)ccc2S1(=O)=O	none (no result: Wnt bcat act, MITF TRPM1 HTS, GAA850 FXN act)
O=C(Nc1ccccn1)Nc1cccs1	esBAF inh 54.5 (no result: Wnt bcat act)
C/C(=C\C(=O)C(F)(F)F)Nc1cc(C)cc(C)c1	C2C12 statin 139.0 (no result: Wnt bcat act)
CCC(=O)Nc1ccc2c(c1)C(=O)N(C)C[C@@H](OC)[C@@H](C)CN(CC1CC1)[C@H](C)CO2	none (no result: Wnt bcat act, MITF TRPM1 HTS, GAA850 FXN act)
O=C(NNC(=O)c1ccccc1F)c1cccc(-n2cccc2)c1	esBAF inh 45
C[C@@H]1CN([C@H](C)CO)C(=O)Cc2cc(NS(C)(=O)=O)ccc2O[C@@H]1CN(C)Cc1ccc(Cl)c(Cl)c1	C2C12 statin 107.7 (no result: Wnt bcat act, MITF TRPM1 HTS, GAA850 FXN act)
O=C(C[C@H]1C=C[C@@H](NC(=O)Nc2ccc(C(F)(F)F)cc2)[C@@H](CO)O1)NCc1cccc(F)c1	none (no result: Wnt bcat act, MITF TRPM1 HTS, GAA850 FXN act)
C[C@H]1CCCCO[C@H](CN(C)C(=O)Nc2cccc3ccccc23)[C@@H](C)CN([C@@H](C)CO)C(=O)c2cc(NC(=O)Nc3ccc4c(c3)OCO4)ccc2O1	C2C12 statin 66 (no result: Wnt bcat act, MITF TRPM1 HTS, GAA850 FXN act)
C[C@@H]1CN([C@H](C)CO)C(=O)c2cc(NS(=O)(=O)c3ccccc3)ccc2O[C@@H]1CN(C)C(=O)Nc1ccc2c(c1)OCO2	none (no result: Wnt bcat act, MITF TRPM1 HTS, GAA850 FXN act, C2C12 statin)
CCCc1cc(=O)oc2cc(OCc3ccc(C(=O)O)cc3)ccc12	esBAF inh 53.1
CCN(C[C@H]1N[C@@](C)(C(=O)OC)[C@H]2C(=O)N(Cc3ccccc3)C(=O)[C@@H]12)C(=O)Nc1ccccc1	none
COc1ccccc1NC1=NCC(=O)N1Cc1ccccc1	C2C12 statin 88.1
CN(CC(=O)Nc1cccc(F)c1)C(=O)c1sc2ccccc2c1Cl	esBAF inh 61.5
CCn1c(SCC(=O)N2CCCC2)nnc1-c1ccc(N)cc1	C2C12 statin 123.9 (no result: MITF TRPM1 HTS)
CCCNC(=O)N1C[C@H]2[C@@H](c3ccccc31)[C@H](CO)N2Cc1ccc(OC)cc1	none (no result: Wnt bcat act, MITF TRPM1 HTS, GAA850 FXN act)
CC(=O)N1N=C(c2ccc(C)cc2)OC1c1ccc(Br)cc1 (configuration not stated)	MITF TRPM1 HTS 90
CCCN1CCC(=O)N([C@H](CSc2ccc(C)cc2)Cc2ccccc2)CC1	none
